# Reference: PubChem BioAssay (NCI)
# Compounds without any hit were thinned out: in the full panel of roughly 83,000, 20% have a hit.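 Results are percent growth after 48 hours of single-concentration exposure. 100 means growth as in untreated cells, lower positive values show inhibition; negative values down to -100 show cell death.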 A number with no mark means an inactive call. The source made the active and inactive calls. Rule for the calls: active = growth percent below 10; inactive = the rest.
# Experiments:
# Test in all cases: NCI-60 one-dose screen, 48 h (100 = growth as untreated, 0 = no growth, -100 = all killed)
# Conditions in all cases: 10 µM unless noted
# NCI-H23 lung = system: NCI-H23 lung
# NCI-H226 lung = system: NCI-H226 lung
# NCI-H322M lung = system: NCI-H322M lung
# HOP-62 NSCLC = system: HOP-62 NSCLC
# NCI-H460 lung = system: NCI-H460 lung
# HOP-92 NSCLC = system: HOP-92 NSCLC
# NCI-H522 lung = system: NCI-H522 lung
# A549/ATCC NSCLC = system: A549/ATCC NSCLC
# 786-0 renal = system: 786-0 renal
# COLO 205 colon = system: COLO 205 colon
# DU-145 prostate = system: DU-145 prostate
# K-562 leukemia = system: K-562 leukemia
# MALME-3M melanoma = system: MALME-3M melanoma
# MDA-MB-231 breast = system: MDA-MB-231 breast
# RXF 393 renal = system: RXF 393 renal
# SF-268 CNS = system: SF-268 CNS
# SF-295 CNS = system: SF-295 CNS
# SF-539 CNS = system: SF-539 CNS
# UACC-257 melanoma = system: UACC-257 melanoma
# M14 melanoma = system: M14 melanoma
SMILES,growth (NCI-H23 lung) [%],growth (NCI-H226 lung),growth (NCI-H322M lung) [%],growth (HOP-62 NSCLC),growth (NCI-H460 lung),growth (HOP-92 NSCLC),growth (NCI-H522 lung),growth (A549/ATCC NSCLC) [%],growth (786-0 renal),growth (COLO 205 colon),growth (DU-145 prostate),growth (K-562 leukemia),growth (MALME-3M melanoma),growth (MDA-MB-231 breast),growth (RXF 393 renal) [%],growth (SF-268 CNS) [%],growth (SF-295 CNS) [%],growth (SF-539 CNS),growth (UACC-257 melanoma),growth (M14 melanoma)
O=C1c2c(c3c4ccc(Br)cc4oc3c3[nH]c4ccccc4c23)C(=O)N1O,22.7,61.7%,59.7,29.3%,10.7%,-2.77% (active),6.86% (active),64.3,84.8%,42.7%,38.4%,30.4%,1.92% (active),80.1%,31.7,13.9,34.4,7.26% (active),83.6%,30.9%
CCN1CCN(c2cc(C(=O)Nc3nc(-c4cc(OC)c(OC)c(OC)c4)cs3)cc(C(F)(F)F)c2)CC1,79.4,86.8%,78,82.7%,57.3%,42.2%,67.6%,81.1,49.1%,58.2%,74.9%,3.83% (active),69.3%,47%,69.3,65.1,83.2,75.6%,88.6%,42.1%
CN1CCN(c2ccc(NC(=O)c3cncnc3Nc3ccc(OCc4ccccn4)c(Cl)c3)cc2)CC1,70.1,70.2%,62.2,3.8% (active),27.8%,45.7%,55.4%,25.9,-82.4% (active),-3.55% (active),56.5%,-21.4% (active),-55.1% (active),-11.2% (active),27.9,68.9,61,-12.7% (active),39%,-72.8% (active)
CN(C)CCCC1(c2ccc(F)cc2)OCc2cc(-c3cncc4ccccc34)ccc21 (stereo not given),77.6,77.2%,51.5,65%,10.6%,49.5%,42.9%,46.9,46.8%,16.3%,48.5%,1.06% (active),-85% (active),38.3%,20.1,49.5,17.8,54.9%,-64.5% (active),-56% (active)
Fc1cc(F)cc(C(c2c[nH]c3ccccc23)c2c[nH]c3ccccc23)c1,89.4,103%,86.1,91.1%,97.8%,89.4%,75%,82,98%,97.8%,105%,118%,130%,86.6%,115,97.6,78.6,106%,99.8%,98%
COc1ccc(-c2nc3c(c(-c4ccccc4)nn3-c3ccccc3)c(-c3ccc(N4CCOCC4)cc3)c2C#N)cc1,94,102%,102,104%,97.4%,99.4%,103%,103,82.4%,124%,106%,96.9%,103%,107%,38.6,112,91.6,85.9%,101%,101%
O=C(NCCCCNC(=O)OCc1ccc2c(Cl)cc(Cl)c(O)c2n1)OCc1ccc2c(Cl)cc(Cl)c(O)c2n1,24.6,8.33% (active),34.3,9.48% (active),2.78% (active),48.5%,-2.86% (active),14.8,70.7%,96.3%,1.77% (active),11.6%,43%,25.1%,27,31.3,22.8,-13.7% (active),23.8%,12.4%
COc1ccc(N2CCC(=O)NC2=S)cc1,96.2,98.6%,112,107%,104%,125%,88.9%,108,104%,106%,115%,107%,110%,102%,109,99.8,100,99.4%,108%,98.7%
